The record followed here is paper PMC8384837, “Expanding the binding specificity for RNA recognition by a PUF domain”.

Holding throughout (assay): yeast three-hybrid, YBZ-1, SC-Leu-His + 0.5 mM 3-AT, 4 days
Common to all, as to details: tags: N-Gal4 AD-HA kept; label: inside an RPR1-promoter hybrid RNA with tandem MS2 sites; ssRNA

One experiment concerns the target PUM1 PUF domain R5-RAQ (Homo sapiens, UniProt Q14671 828-1176, C1007R;R1008A). The method, boiled down: (§1)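 Sequencing with Illumina followed PCR amplification of the repeat regions from transformants grown four days on SC-Leu (input) or SC-Leu-His + 0.5 mM 3-AT (selection). The transformants were strain YBZ-1 with a LexA–MS2 coat fusion and a HIS3 reporter, carrying Pumilio-1 PUF domain libraries and matching RNA elements. The interaction score is the log change in variant frequency from input to selection, computed in log2 with a pseudocount of 1 for absent variants.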

The target in another experiment is PUM1 PUF domain R4-RFP (Homo sapiens, UniProt Q14671 828-1176, N971R;H972F;Q975P). The method, boiled down:
as §1

A further experiment addresses PUM1 PUF domain R5-KCL (Homo sapiens, UniProt Q14671 828-1176, C1007K;R1008C;Q1011L). The method, boiled down: as §1
Another experiment deals with PUM1 PUF domain R3-FYG (Homo sapiens, UniProt Q14671 828-1176, C935F;R936Y;Q939G). The method, boiled down: as §1
PUM1 PUF domain R3-FYG, sequence (Q14671 828-1176 C935F/R936Y/Q939G): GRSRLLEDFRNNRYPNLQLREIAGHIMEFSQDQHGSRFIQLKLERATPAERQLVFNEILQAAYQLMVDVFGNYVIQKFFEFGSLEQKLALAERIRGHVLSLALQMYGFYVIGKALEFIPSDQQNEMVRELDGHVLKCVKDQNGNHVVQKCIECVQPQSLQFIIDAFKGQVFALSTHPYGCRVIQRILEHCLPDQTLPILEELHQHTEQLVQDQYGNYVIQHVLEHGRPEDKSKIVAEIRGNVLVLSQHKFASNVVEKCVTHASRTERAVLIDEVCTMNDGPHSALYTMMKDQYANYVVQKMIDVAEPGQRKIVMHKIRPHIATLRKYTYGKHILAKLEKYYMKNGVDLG
The next experiment addresses T1, PUM1 PUF domain R6-FRS (Homo sapiens, UniProt Q14671 828-1176, N1043F;Y1044R;Q1047S).
T1 sequence: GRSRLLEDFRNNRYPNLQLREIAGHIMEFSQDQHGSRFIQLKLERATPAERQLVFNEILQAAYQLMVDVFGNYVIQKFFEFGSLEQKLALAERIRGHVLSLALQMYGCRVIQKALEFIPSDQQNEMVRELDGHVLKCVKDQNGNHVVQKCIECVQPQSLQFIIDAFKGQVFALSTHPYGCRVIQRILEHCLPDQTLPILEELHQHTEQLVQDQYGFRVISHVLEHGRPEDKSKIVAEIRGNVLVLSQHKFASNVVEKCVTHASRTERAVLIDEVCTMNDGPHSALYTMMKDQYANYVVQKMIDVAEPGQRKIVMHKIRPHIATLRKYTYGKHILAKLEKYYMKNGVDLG
The method, boiled down: as §1

Another experiment addresses PUM1 PUF domain R5-MYR (Homo sapiens, UniProt Q14671 828-1176, C1007M;R1008Y;Q1011R). The method, boiled down: as §1
A further experiment concerns the target PUM1 PUF domain R5-MKC (Homo sapiens, UniProt Q14671 828-1176, C1007M;R1008K;Q1011C). The method, boiled down: as §1
Another experiment concerns the target PUM1 PUF domain R5-SPR (Homo sapiens, UniProt Q14671 828-1176, C1007S;R1008P;Q1011R). The method, boiled down:
as §1

The target of the next experiment is PUM1 PUF domain R2-EWL (Homo sapiens, UniProt Q14671 828-1176, N899E;Y900W;Q903L). The method, boiled down:
as §1

Another experiment deals with PUM1 PUF domain R3-FCM (Homo sapiens, UniProt Q14671 828-1176, C935F;R936C;Q939M). The method, boiled down:
as §1

PUM1 PUF domain R5-RAQ, sequence (Q14671 828-1176 C1007R/R1008A): as the sequence (Q14671 828-1176 C935F/R936Y/Q939G) above, with F108C, Y109R, G112Q, C180R, R181A counted along it

On to “GGCUAGAACUAGUGGAUCCCCCGGCGCCCGGCGGCUCGAGCCCGGGUAAGUGUAAAUAGUCUGCAUGCCGCCGGGCGCCAUGCCUGCAGGUCGACUCUAGAAAACAUG”, for which the binding signal with PUM1 PUF domain R5-RAQ is 1.44 log2 enrichment (interaction score); with PUM1 PUF domain R4-RFP, 6.66 log2 enrichment (interaction score); in the experiment with PUM1 PUF domain R5-KCL, 2.45 log2 enrichment (interaction score); with PUM1 PUF domain R3-FYG, 4.62 log2 enrichment (interaction score); in the experiment with PUM1 PUF domain R6-FRS it was 2.9 log2 enrichment (interaction score); with PUM1 PUF domain R5-MYR, 2.55 log2 enrichment (interaction score).
Turning to “GGCUAGAACUAGUGGAUCCCCCGGCGCCCGGCGGCUCGAGCCCGGGUAAGUGUUAAUAGUCUGCAUGCCGCCGGGCGCCAUGCCUGCAGGUCGACUCUAGAAAACAUG”, the binding signal with PUM1 PUF domain R5-MKC was 2.53 log2 enrichment (interaction score); with PUM1 PUF domain R5-RAQ it was 4.06 log2 enrichment (interaction score).
Turning to “GGCUAGAACUAGUGGAUCCCCCGGCGCCCGGCGGCUCGAGCCCGGGUAAGUGUAUAUAGUCUGCAUGCCGCCGGGCGCCAUGCCUGCAGGUCGACUCUAGAAAACAUG”, in the experiment with PUM1 PUF domain R4-RFP, the binding signal was 3.26 log2 enrichment (interaction score).
On to “GGCUAGAACUAGUGGAUCCCCCGGCGCCCGGCGGCUCGAGCCCGGGUAAGUGUCAAUAGUCUGCAUGCCGCCGGGCGCCAUGCCUGCAGGUCGACUCUAGAAAACAUG”, for which the binding signal with PUM1 PUF domain R5-RAQ was 4.49 log2 enrichment (interaction score); with PUM1 PUF domain R5-KCL it was 3.63 log2 enrichment (interaction score); with PUM1 PUF domain R5-SPR, 5.38 log2 enrichment (interaction score).
With “GGCUAGAACUAGUGGAUCCCCCGGCGCCCGGCGGCUCGAGCCCGGGUAAGUGUAAAAAGUCUGCAUGCCGCCGGGCGCCAUGCCUGCAGGUCGACUCUAGAAAACAUG”, in the experiment with PUM1 PUF domain R2-EWL, the binding signal is 6.51 log2 enrichment (interaction score).
In the case of “GGCUAGAACUAGUGGAUCCCCCGGCGCCCGGCGGCUCGAGCCCGGGUAAGUGUAAGUAGUCUGCAUGCCGCCGGGCGCCAUGCCUGCAGGUCGACUCUAGAAAACAUG”, the binding signal was 7.3 log2 enrichment (interaction score) with PUM1 PUF domain R3-FYG and 4.3 log2 enrichment (interaction score) in the experiment with PUM1 PUF domain R3-FCM.
In the case of “GGCUAGAACUAGUGGAUCCCCCGGCGCCCGGCGGCUCGAGCCCGGGUAAGUGUAAUUAGUCUGCAUGCCGCCGGGCGCCAUGCCUGCAGGUCGACUCUAGAAAACAUG”, the binding signal with PUM1 PUF domain R3-FYG was 5.45 log2 enrichment (interaction score).
